Bioassay records from PubChem BioAssay.
In the library only some 4.8% were active in any assay of this set; here they are far more common.
hgDAF12 agonist = hgDAF-12 agonism, primary luciferase screen | HEK293 GAL4-hgDAF12 UAS-luciferase reporter, agonist luminescence; normalized to butyrate control | 370,000 tested, 1.8% active | activation, % at 6.8 µM | AID 687014;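 active means activation above a cutoff set at the mean of all screened compounds plus 3 SD, cut at about 10% in these data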;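 further: 0% = DMSO wells and 100% = sodium butyrate wells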
DAX1 inh-1 = blocks DAX1 repression of SF-1 activated StAR promoter | HEK293T StAR-luciferase reporter, SF-1/DAX-1 repression relief | 370,000 tested, 1.1% active | inhibition, % at 6.8 µM;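 active means inhibition above the mean over all tested compounds plus 3 SD, cut at about 3.6% in these data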;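 further: 0% = DAX-1 cells with DMSO and 100% = cells lacking DAX-1 with DMSO; higher inhibition means more luminescence from relief of DAX-1 repression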
SMARCA2 act = SMARCA2 function activation, primary screen; MG213 cells, MMTV-luciferase reporter, dexamethasone, overnight; activation, % at 9.1 µM; 370,000 tested, 1% active; AID 652017; in the data active means activation above about 7.8%;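 further: 0% = vehicle wells and 100% = reference activator wells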
ssDAF-12 act = activates DAF-12 receptor from parasite S. stercoralis; 370,000 tested, 1% active; activation, % at 6.8 µM; HEK293 ssDAF-12/GRIP1 lit1-tk-luc reporter, luminescence; % of 3 µM dafachronic acid response;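 active means activation above the mean over all tested compounds plus 3 SD, cut at about 0.9% in these data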;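 further: 0% = DMSO-only wells and 100% = 3 µM delta7-dafachronic acid wells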
DAX1 inh-2 = inhibits human nuclear receptor DAX1; P51843; HEK293 Gal4-DAX1 luciferase reporter, luminescence; inhibition, % at 6.75 µM; 340,000 tested, 0.99% active; AID 504766;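 active means inhibition above the mean over all tested compounds plus 3 SD, cut at about 4.2% in these data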;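 further: 0% = DAX1-transfected cells with DMSO and 100% = empty-vector control cells with DMSO; inhibition shows as a rise in luminescence from relieved DAX1 repression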
Target sequence (P51843 207-470 limits assumed): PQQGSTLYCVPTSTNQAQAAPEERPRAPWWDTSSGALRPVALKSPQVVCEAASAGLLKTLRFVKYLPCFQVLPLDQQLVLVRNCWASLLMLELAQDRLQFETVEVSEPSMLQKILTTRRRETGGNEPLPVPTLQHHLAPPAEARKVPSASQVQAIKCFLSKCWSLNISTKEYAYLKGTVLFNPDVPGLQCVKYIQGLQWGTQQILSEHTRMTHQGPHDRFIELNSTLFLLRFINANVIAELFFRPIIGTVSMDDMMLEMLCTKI
hcDAF12 agonist = activates DAF-12 receptor from parasite H. contortus. HEK293 hcDAF-12 lit1-tk-luc reporter, luminescence; 0% DMSO, 100% Δ7-dafachronic acid. activation, % at 6.8 µM. 370,000 tested, 1.4% active;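 active means activation above the mean of all tested compounds plus 3 SD, cut at about 5.5% in these data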;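 further: 100% = response to 3 µM Δ7-dafachronic acid high control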
LXRb hcDAF ctr = activates human LXR-beta, counter-screen for hcDAF-12 agonists. 3,400 tested, under 10 active. shares compounds with hcDAF12 agonist. activation, % at 6.8 µM. HEK293 Gal4-LXR tk-luc reporter, luminescence, 24 h; normalized: DMSO 0%, positive control 100%;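 active means mean percent activation of the reporter above a cutoff set as the average over tested compounds plus their standard deviation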
hcDAF12 conf = confirmation of H. contortus DAF-12 agonists; HEK293 hcDAF-12 lit1-tk-luc reporter, luminescence; % of Δ7-dafachronic acid response; activation, % at 6.8 µM; 3,400 tested, 61% active; shares compounds with hcDAF12 agonist; AID 743032;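 active means mean activation across triplicate tests above the threshold derived from the earlier primary screen, cut at about 5.5% in these data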;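 further: 0% = DMSO only wells and 100% = 3 µM Δ7-dafachronic acid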
hgDAF12 ag = hgDAF-12 agonism, confirmation assay; shares compounds with hgDAF12 agonist; 3,300 tested, 80% active; HEK293 GAL4-hgDAF12 luciferase reporter, agonist mode; percent of butyrate response; activation, % at 6.8 µM;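 active means mean activation over triplicate wells above the hit cutoff derived from the earlier primary screen, cut at about 11% in these data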;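 further: 0% = DMSO low control and 100% = 2 mM sodium butyrate high control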
LXRb DAF12 ctr = LXR-beta agonism as DAF-12 counter-screen; shares compounds with hgDAF12 agonist; HEK293 Gal4-LXR luciferase reporter, 24 h; activation, % at 6.8 µM; 3,300 tested, under 10 active; AID 743051;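 active means mean activation of the triplicate above a set limit carried over from the primary screen, none filed active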
* marks the source's active call; other numbers are inactive results; x = not tested or not shown.

SMILES	hgDAF12 agonist	DAX1 inh-1	SMARCA2 act	ssDAF-12 act	DAX1 inh-2	hcDAF12 agonist	LXRb hcDAF ctr	hcDAF12 conf	hgDAF12 ag	LXRb DAF12 ctr
CCCCC[C@@H](C)N1C[C@H](COCc2ccccc2)Oc2cc(N3CC[C@H](O)C3)ccc2S1(=O)=O	2	0	-3	-1	x	-2	x	x	x	x
O=C(C(=O)N1CCN(C(=O)OCc2ccccc2)CC1)c1cccs1	-1	0	-4	-1	x	-1	x	x	x	x
Cc1ccnc(N/C=C/C(=O)c2ccc(Br)cc2)c1	18*	3	5	0	0	9.0*	2	7.2*	21*	1
CCOC(=O)c1sc(NC(=O)c2ccccc2OCC)nc1C	-1	0	-1	-1	0	-2	x	x	x	x
CON(C)S(=O)(=O)c1cccc(C(=O)N(CC(=O)Nc2ccccc2C(F)(F)F)Cc2ccco2)c1	-4	0	-1	-2	-1	2	x	x	x	x
O=S(=O)(c1ccc(F)cc1F)N1CCN(CCO)CC1	3	-1	-2	-1	2	0	x	x	x	x
C/C(N)=C(/C#N)C(=O)CSc1nc2ccc(C)cc2[nH]1	17*	4.3*	8	1.4*	2	11*	1	7.1*	16*	1
COC(=O)c1cccc(NC(=O)CCc2ccccc2)c1	3	0	3	1	0	1	x	x	x	x
O=C(N/C=C\c1ccccc1)NCc1ccc(Cl)cc1	0	0	-1	-1	1	-2	x	x	x	x
COc1ccc(Cc2nc3ccc(C(=O)NCc4cccc(C)n4)cc3o2)cc1OC	1	0	0	-1	-1	-2	x	x	x	x
O=C(Nc1ccc(Cl)cc1)C1=Cc2ccccc2OC1	18*	3	3	1.3*	2	9.6*	1	8.0*	22*	1
O=C(N/N=C/c1c[nH]c2ccccc12)c1cccs1	14*	1	0	1.7*	x	6.9*	1	6.4*	11*	0
Cc1ccc(NC(=O)/C=C/c2cccs2)c([N+](=O)[O-])c1	14*	1	4	-1	2	6.8*	1	6.5*	19*	1
COc1ccc(CCN(C)C(=O)c2ccc3c(=O)n4c(nc3c2)CCCCC4)cc1OC	-1	-1	2	-1	0	2	x	x	x	x
Oc1ccc(/C=N/Nc2cccc(Cl)n2)c(O)c1	14*	2	7	2.2*	6.3*	10*	1	2	19*	1
CC(=O)c1ccc(NCC2COc3ccccc3O2)c([N+](=O)[O-])c1 (stereo not given)	23*	3	3	1.4*	3	11*	1	9.0*	15*	1
CSc1ccc(NC(=O)Nc2cc(C)ccn2)cc1	19*	3	1	0.9*	2	7.0*	2	9.5*	18*	1
Cc1cc(O)c(C(=O)/C=C/c2ccc(C(C)C)cc2)c(=O)o1	11*	2	6	1.1*	5.7*	8.6*	0	3	x	x
O=C(Nc1ncc(Cc2ccccc2)s1)c1cccs1	15*	3	4	1	1	8.4*	2	8.0*	20*	1
Cc1ccc([N+](=O)[O-])c2c1C(N1CCCCC1)C(C)(C)O2 (stereo not given)	-1	0	-2	-1	1	-3	x	x	x	x
COc1ccccc1C(=O)Nc1cc2ccccc2oc1=O	x	x	x	x	1	x	x	x	x	x
Cc1cc(NC(=O)c2c(F)cccc2Cl)n(-c2nc3ccccc3[nH]2)n1	0	-1	-1	-1	1	-1	x	x	x	x
